Over roughly 1,100 compounds, “Renilla luciferase signal (cell health) relative to plate median” has its median near 0.97; the highest 2% begin near 1.6. The list comes from a sample in which the highest values are over-represented; it also holds similar structures and randomly drawn compounds.
Tested on: HEK293T (UBE3A T485A transfected, BAR Wnt reporter)
Assay: Renilla luciferase signal (cell health) relative to plate median (fold (linear ratio)); higher = higher Renilla signal
Conditions: 24 h
Outline: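 Chemicals were robotically dosed at 0.01–100 uM for 24 h onto HEK293T cells, starting four hours after transfection with a BAR firefly luciferase Wnt reporter, TK-Renilla and an expression plasmid. The cells had been plated at 4500 cells/well in DMEM with 10% FBS at 37°C and 5% CO2. Following a Dual-Glo luciferase readout, the firefly/Renilla ratio served as the Wnt activity measure and raw Renilla as the cell health measure, both median-centred on each plate. Each value is the mean of four biological replicates.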

| Structure (SMILES) | Renilla luciferase signal (concentration: 0.01 uM) | Renilla luciferase signal (concentration: 0.1 uM) | Renilla luciferase signal (concentration: 1 uM) | Renilla luciferase signal (concentration: 10 uM) | Renilla luciferase signal (concentration: 100 uM) |
| --- | --- | --- | --- | --- | --- |
| CC(C)(C)C(O)C(Cc1ccc(Cl)cc1)n1cncn1 (stereo not drawn) [Paclobutrazol] | 1.25 | 1.16 | 1.06 | 1.22 | 1.62 |
| COc1c(Cl)ccc(Cl)c1C(=O)O [Dicamba] | 1.07 | 1.05 | 1.14 | 1.04 | 1.52 |
| COC(=O)c1ccc(C(=O)OC)cc1 [Dimethyl terephthalate] | – | 0.95 | 1.09 | 1.01 | 1.36 |
| O=c1c(-c2ccc(O)cc2)coc2cc(O)cc(O)c12 [Genistein] | 0.617 | 0.604 | 0.77 | 0.58 | 1.01 |
| Sc1nc2ccccc2s1 [2-Mercaptobenzothiazole] | – | 0.981 | 0.791 | 0.768 | 0.92 |
| CCCCCCCC(=O)OC [Methyl octanoate] | – | 1.03 | 0.911 | 1.04 | 1.61 |
| C=CCc1cc(S(=O)(=O)c2ccc(O)c(CC=C)c2)ccc1O [4,4'-Sulfonylbis[2-(prop-2-en-1-yl)phenol]] | – | 1 | 1.11 | 1.34 | 0.0284 |
| CCN(CC)CCNc1ccc(CNC=O)c2sc3ccc(OC)cc3c(=O)c12 | – | 0.886 | 0.626 | 0.193 | 0.0173 |
| CCCCCCCCOC(=O)c1cc(O)c(O)c(O)c1 [Octyl gallate] | – | 0.909 | 0.947 | 0.814 | 0.0786 |
| O=C1CN(N=Cc2ccc([N+](=O)[O-])o2)C(=O)N1 [Nitrofurantoin] | – | 0.891 | 1.01 | 1.69 | 0.345 |
| OCCC(F)(F)C(F)(F)C(F)(F)C(F)(F)C(F)(F)C(F)(F)C(F)(F)C(F)(F)F [1,1,2,2-Tetrahydroperfluoro-1-decanol] | – | 0.4 | 0.824 | 0.813 | 1.27 |
| CC(=O)OC1C(=O)C2(C)C(O)CC3OCC3(OC(C)=O)C2C(OC(=O)c2ccccc2)C2(O)CC(OC(=O)C(O)C(NC(=O)c3ccccc3)c3ccccc3)C(C)=C1C2(C)C (stereo not drawn) [Taxol] | 0.147 | 0.104 | 0.111 | 0.131 | 0.0793 |
| S=C([S-])NCCNC(=S)[S-].[Mn+2] [Maneb] | 0.874 | 1.01 | 0.995 | 0.968 | 0.105 |
| CCCCOC(=O)c1ccccc1 [Butyl benzoate] | – | 0.872 | 0.958 | 1.1 | 1.1 |
| c1ccc(Nc2ccccc2)cc1 [Diphenylamine] | 1.09 | 1.05 | 1.06 | 1.09 | 1.82 |
| C[C@]12CC[C@@H]3c4ccc(O)cc4C[C@@H](CCCCCCCCCS(=O)CCCC(F)(F)C(F)(F)F)[C@H]3[C@@H]1CC[C@@H]2O (stereo partly drawn) [Fulvestrant] | – | 1.07 | 1.04 | 1.09 | 0.48 |
| O=C([O-])c1ccc2c(c1)nc(C(=O)NC1CCN(C3CC3)CC1)n2Cc1cc(-c2ccc(Cl)s2)on1.[Na+] | – | 0.987 | 0.823 | 0.947 | 0.531 |
| CC[C@H]1OC(=O)[C@H](C)[C@@H](O[C@H]2C[C@@](C)(OC)[C@@H](O)[C@H](C)O2)[C@H](C)[C@@H](O[C@@H]2O[C@H](C)C[C@H](N(C)C)[C@H]2O)[C@](C)(O)C[C@@H](C)C(=O)[C@H](C)[C@@H](O)[C@]1(C)O [Erythromycin] | – | 0.894 | 1.14 | 2.38 | 5.97 |
| CCOC(=O)C(C)Oc1ccc(Oc2nc3ccc(Cl)cc3o2)cc1 (stereo not drawn) [Fenoxaprop-ethyl] | 0.9 | 0.851 | 1.02 | 1.13 | 1.78 |
| CCOC(=O)C(C)Oc1ccc(Oc2cnc3cc(Cl)ccc3n2)cc1 (stereo not drawn) [Quizalofop-ethyl] | 1.1 | 0.758 | 0.993 | 0.953 | 1.88 |

| Structure (SMILES) | Renilla luciferase signal (concentration: 0.01 uM) | Renilla luciferase signal (concentration: 0.1 uM) | Renilla luciferase signal (concentration: 1 uM) | Renilla luciferase signal (concentration: 10 uM) | Renilla luciferase signal (concentration: 100 uM) |
| --- | --- | --- | --- | --- | --- |
| Nc1ccc2c(c1)C(=O)c1ccccc1C2=O [2-Aminoanthraquinone] | – | 1.16 | 0.898 | 0.829 | 0.621 |
| Cc1ncc([C@@H](CCCCCCc2ccc3c(n2)NCCC3)CC(=O)O)cn1 | – | 0.747 | 0.794 | 0.796 | 0.82 |
| O=[N+]([O-])c1ccc([O-])cc1.[Na+] [Sodium 4-nitrophenolate] | – | 0.98 | 0.86 | 0.924 | 0.669 |
| CN(C)[C@@H]1C(O)=C(C(N)=O)C(=O)[C@@]2(O)C(O)=C3C(=O)c4c(O)cccc4[C@@](C)(O)[C@H]3C[C@@H]12 [Tetracycline] | – | 0.672 | 0.805 | 0.694 | 1.7 |
| CCc1c(C(=O)NN2CCCCC2)nn(-c2ccc(Cl)cc2Cl)c1-c1ccc(Br)cc1 [Surinabant] | – | 1.06 | 1.07 | 0.127 | 0.363 |
| Cc1ccc(C)c(O)c1C [2,3,6-Trimethylphenol] | – | 0.934 | 0.808 | 0.965 | 1.14 |
| COc1cc(C=O)ccc1O [4-Hydroxy-3-methoxybenzaldehyde] | – | 0.805 | 0.833 | 0.848 | 0.902 |
| CC(C)CC(C)(O)C#CC(C)(O)CC(C)C (stereo not drawn) [2,4,7,9-Tetramethyl-5-decyne-4,7-diol] | – | 0.987 | 0.919 | 0.966 | 0.295 |
| CC1(C)CC(N=C=O)CC(C)(CN=C=O)C1 (stereo not drawn) [Isophorone diisocyanate] | – | 0.927 | 0.855 | 0.865 | 0.953 |
| CNC(CC(=O)O)C(=O)O (stereo not drawn) | 1.02 | 1.14 | 0.949 | 1.02 | 1.9 |
| Cc1ccc(C(C)C)cc1 [p-Cymene] | – | 1.03 | 0.949 | 1.11 | 1.51 |
| CCCCOC(=O)C(C)Oc1ccc(Oc2ccc(C(F)(F)F)cn2)cc1 (stereo not drawn) [Fluazifop-butyl] | 1.02 | 0.837 | 1.04 | 0.984 | 1.81 |
| COCCO [2-Methoxyethanol] | 1.12 | 1.02 | 0.98 | 0.983 | 1.53 |
| CN(C)[C@@H]1C(O)=C(C(N)=O)C(=O)[C@@]2(O)C(O)=C3C(=O)c4c(O)cccc4[C@@](C)(O)[C@H]3[C@H](O)[C@@H]12.O.O [Oxytetracycline dihydrate] | 0.781 | 0.636 | 0.879 | 0.861 | 0.964 |
| CCc1ccc(O)c(C(C)(C)C)c1 [2-tert-Butyl-4-ethylphenol] | – | 1.28 | 1.07 | 1.02 | 1.22 |
| CCNc1cccc(C)c1 [N-Ethyl-3-methylaniline] | – | 1.02 | 0.916 | 0.98 | 0.872 |
| CN(C)C(=O)Nc1ccc(Cl)c(Cl)c1 [Diuron] | 0.747 | 1.11 | 1.06 | 0.951 | 0.328 |
| O=C1OC(=O)C2C3C=CC(C3)C12 (stereo not drawn) [2-Norbornene-5,6-dicarboxylic anhydride] | – | 0.885 | 0.853 | 0.966 | 1.39 |
| Nc1cccc(N)c1 [1,3-Benzenediamine] | – | 1.19 | 1.05 | 1.19 | 1.74 |
| Cc1oc(-c2ccccc2)nc1CCOc1cccc2c1ccn2CCC(=O)O | – | 0.873 | 0.846 | 0.748 | 0.478 |

— the supplement of paper PMC9254222
